PNC assembly inh – perinucleolar compartment assembly inhibition | AID 2417 | 140,000 tested, 3.1% active | activity change (PNC), negative = inhibition, % at 10 µM | PC3M PTB-GFP, PNC prevalence imaging, 16 h; active compounds read low;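 active = readout at or below -70, meaning at least 70% loss of cells showing the perinucleolar compartment, a nuclear body marking cancer cells; inconclusive = readout between -30 and a set limit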;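 note: plate controls were DMSO wells for no effect and camptothecin positive control wells for full effect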
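Compounds are pinned in duplicate onto adhered PC3M cells stably expressing GFP-tagged PTB and incubated 16 h at 37 C. Cells are then fixed, nuclei stained with Hoechst, and PNC-positive cells counted.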
KDM4E inh – blocks human JMJD2E demethylase activity; B2RXH2; JMJD2E catalytic domain, FDH-coupled NADH fluorescence (FDH is formaldehyde dehydrogenase); Potency, µM (highest dose often 57.1 µM), inactives show top-dose activity change, negative = inhibition, actives largely listed as inhibitors; 230,000 tested, 1.6% active; AID 2147;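 note: potency is the fitted concentration of half-maximal effect; 0% = wells with enzyme and -100% = buffer wells without enzyme; nearly all actives have a fitted effect of over 50% in size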
ALDH1A1 block – ALDH1A1 (human) enzyme inhibition; P00352; Purified ALDH1A1, NADH fluorescence, propionaldehyde substrate; Potency, µM (series often up to 75.3 µM), inactives show at the top dose activity, negative = inhibition, actives largely listed as inhibitors; 220,000 tested, 7.3% active; AID 1030;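 note: potency is the fitted concentration of half-maximal effect; plate controls were no enzyme wells and a reference inhibitor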
Target sequence (P00352 whole entry, looked up): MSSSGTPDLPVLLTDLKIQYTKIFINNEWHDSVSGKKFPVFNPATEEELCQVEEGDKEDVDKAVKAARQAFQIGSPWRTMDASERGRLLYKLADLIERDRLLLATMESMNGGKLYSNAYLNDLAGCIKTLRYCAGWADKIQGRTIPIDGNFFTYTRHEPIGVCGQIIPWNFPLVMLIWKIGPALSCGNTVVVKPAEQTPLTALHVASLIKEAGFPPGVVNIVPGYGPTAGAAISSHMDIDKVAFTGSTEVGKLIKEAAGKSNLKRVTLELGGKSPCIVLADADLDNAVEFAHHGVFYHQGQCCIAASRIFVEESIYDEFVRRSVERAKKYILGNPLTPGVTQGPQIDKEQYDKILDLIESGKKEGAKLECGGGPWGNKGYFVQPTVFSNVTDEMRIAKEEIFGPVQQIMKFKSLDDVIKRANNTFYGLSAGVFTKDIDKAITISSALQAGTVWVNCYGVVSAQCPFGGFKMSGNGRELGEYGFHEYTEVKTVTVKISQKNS
HPGD inh – inhibitors of human 15-hydroxyprostaglandin dehydrogenase (HPGD). 150,000 tested, 4.3% active. AID 894. purified HPGD, NADH fluorescence kinetic, PGE2 substrate. Potency, µM, without a hit: top-dose activity change, negative = inhibition, most hits filed as inhibitors; note: potency is the fitted concentration of half-maximal effect
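20 nM HPGD preincubated 15 min at room temperature with compound in 50 mM Tris-HCl pH 8, 0.01% Tween 20. Started with 1 mM NAD+ and 30 uM prostaglandin E2; NADH fluorescence (360/450 nm) read 5 times over 30-s intervals, last minus first.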
The depositor's hits bear a star; i = inactive; ? = inconclusive; . = no result given; ! = not active in a repeat; [ ] = remark or other dose. This is a sample that favours compounds with a hit; in the whole collection about 11% have one here. Unless noted, calls come from the whole dose curve; as a rule, active = well fitted inhibition curve with a large enough effect (not every such curve was filed as active); inconclusive = small, poorly fitted or top-dose-only effect, or another doubt; inactive = no such curve, though single readings can be large or run the other way. Unless noted, % is set by controls: 0 for no effect and ±100 for the full control effect.

SMILES | PNC assembly inh | KDM4E inh | ALDH1A1 block | HPGD inh
C/C=C/c1ccc(OCCOc2ccc(C=O)cc2)c(OC)c1 | -4 | -9% | ? | 25µM*
C/C(=N\NC(=O)C1CC1c1ccccc1)c1cccc([N+](=O)[O-])c1 (stereo not given) | 36 | -4% | 6% | -4%
CCCN1C(=O)C(NC(C)=O)c2ccccc21 (stereo not given) | 48 | -2% | 0.13µM* | -3%
c1ccc2c(c1)Sc1ccccc1-n1cnnc1-2 | 27 | -7% | 30% | -24%
CCOc1ccc(-c2csc(NC(=O)c3cccc(N4C(=O)CCC4=O)c3)n2)cc1 | . | 27% | . | .
CN(c1ncc(C(F)(F)F)cc1Cl)n1cc(C(N)=O)c2ccccc2c1=O | -9 | -11% | 25µM* | -5%
CSc1ccccc1NC(=O)NCCCl | . | -1% | 8% | .
C#Cc1ccc([C@@H]2C=C(C(=O)OCC=C)O[C@H](OCc3ccc(CO)cc3)C2)cc1 | . | -7% | 13µM* | .
Cc1noc(C)c1C(=O)N1CCC2(CC1)CN(Cc1cc(C(F)(F)F)cc(C(F)(F)F)c1)C2 | . | . | 1% | 1%
CN1CCN(/C=N/c2sc3c(c2C#N)CCCCC3)CC1 | 16 | 5% | 10µM* | -16%
COc1c(F)c(F)c(C(=O)Nc2ccc(NC(=O)Cc3ccccc3)cc2)c(F)c1F | . | ? | 6% | .
C/C(=N\S(=O)(=O)c1ccc(C)cc1)Nc1cc(C(C)C)c(O)cc1C | ? | -1% | 2.8µM* | -6%
O=C(CSC1CCCCC1)Nc1ccccc1Br | ? | 6% | 1% | 18µM*
O=C(CN1CCC(C(O)(c2ccccc2)c2ccccc2)CC1)Nc1ccccc1 | 21 | 0% | -11% | -16%
c1csc(-c2nn3c(Cn4nnc5ccccc54)nnc3s2)c1 | 15 | ? | i | ?
C=CCn1c(O)c(N=NC(=S)Nc2ccccc2C)c2cc(S(=O)(=O)N3CCOCC3)ccc21 | ? | -1% | 10µM* | -25%
CC(=O)C1=C(C)NC(SCc2ccc(C#N)cc2)=C(C#N)C1c1ccco1 (stereo not given) | ? | -11% | 22µM* | -5%
Cc1cccc(C)c1N1CCN(C(=O)Nc2ccc3c(c2)OCCO3)CC1 | 31 | -5% | -6% | -11%
CSc1nc(N)nc(SCC(=O)Nc2cccc(F)c2)c1C#N | -26 | 2% | 9% | 20µM*
CCOC(=O)N1CCN(C(=O)c2ccc3c(SCC(=O)O)c4c(nc3c2)CCCC4)CC1 | -8 | -14% | -6% | -4%
S=c1[nH]nc(CSc2nc3ccccc3s2)o1 | 23 | -15% | 18µM* | -26%
C[C@H]1O[C@@H](O[C@H]2[C@@H](O)C[C@H](O[C@H]3[C@@H](O)C[C@H](O[C@H]4CC[C@@]5(C)[C@H](CC[C@@H]6[C@@H]5C[C@@H](O)[C@]5(C)[C@@H](C7=CC(=O)OC7)CC[C@]65O)C4)O[C@@H]3C)O[C@@H]2C)C[C@H](O)[C@@H]1O | -90* | -2% | -1% | -4%
Cc1ccc(S(=O)(=O)N(CC(=O)NCC2CCCO2)c2cccc([N+](=O)[O-])c2)cc1 (stereo not given) | . | 3% | 14µM* | .
Cc1noc(C)c1CS(=O)(=O)c1ccc([N+](=O)[O-])cc1 | . | -10% | 32µM* | .
Cc1ccc(SCC(=O)NCCN2C(=O)CSC2=O)cc1C | -2 | -9% | 1% | -10%
SMILES | PNC assembly inh | KDM4E inh | ALDH1A1 block | HPGD inh
COc1cc(OC)cc(C(=O)NNC(=S)NC2CC2)c1 | . | -1% | 8% | .
COc1ccc(NC(=O)N2CCCC3(CCN(C(=O)c4cnccn4)CC3)C2)cc1 | . | . | 4% | -2%
O=c1oc2cc(Oc3ccc(C(F)(F)F)cc3[N+](=O)[O-])ccc2c2c1CCC2 | 25 | ? | 16µM* | ?
CC(=O)N1CCC2(CCN(Cc3ccncc3)CC2)CC1 | . | . | -3% | -5%
Cc1cccc(NC(=O)CC(C)(C)C)c1 | ? | -5% | -2% | 16µM*
CC1=C(C)NC(=S)SC1 | 46 | -4% | 22µM* | ?
CN1Cc2cc(C(=O)c3ccccc3O)cnc2NC1=O | ? | 2% | -10% | 25µM*
O=C(CSc1nnc(-c2ccc(O)cc2)n1Cc1ccccc1)NNC(=O)c1ccc(Br)cc1 | -20 | -4% | ? | -7%
CC1(C)CC(NC(=O)C23CCC(C)(C2Br)C3(C)C)CC(C)(C)N1 (stereo not given) | . | 3% | ? | .
CCCCC(=O)NCCc1c(Cc2ccccc2)[nH]c2ccccc12 | . | -24% | ? | 16µM*
CCOC(=O)C1=C(N)OC2=C(C(=O)CC(C)(C)C2)C1c1ccc(C)s1 (stereo not given) | . | -8% | 13µM* | .
O=C(Nc1ccc(NC(=O)c2ccco2)nc1)c1ccccn1 | -24 | ? | 14µM* | -24%
O=C(/C=C/c1ccco1)N1CCN(c2ncccn2)CC1 | -22 | -5% | 14µM* | -17%
COc1cc(/C=C2\SC(=S)N(NS(=O)(=O)c3ccc(C)cc3)C2=O)ccc1O | . | -1% | 25µM* | .
CCCCCNC(=O)c1ccccc1SC | -4 | 2% | 8% | 14µM*
COc1ccc(/C=N\NC(=O)c2cccc([N+](=O)[O-])c2)cc1Cn1cc([N+](=O)[O-])cn1 | . | 6% | 20µM* | .
CCCCC/C=C\C/C=C\CCCCCCCC(=O)NCC(=O)O | . | -5% | 4% | -12%
CNC(=O)C(Sc1nc(C)nc2c1oc1ccccc12)C(C)=O (stereo not given) | -2 | -5% | 13µM* | -24%
COc1ccccc1NC(=O)CSC1CC(=O)N(c2ccc3c(c2)OCO3)C1=O (stereo not given) | 8 | 6% | 0.56µM* | -19%
C/C(N)=C(/C#N)C(=O)COC(=O)c1cc(S(=O)(=O)N2CCCCC2)ccc1C | ? | 6% | -3% | -15%
c1cnc(N2CCSCC2)nc1 | -91* | 4% | 12% | -3%
COc1ccc(-c2ccc(-c3cc(=O)oc4cc(OC)c(OC)c(OC)c34)cc2)cc1 | . | . | -3% | 1%
O=S(=O)(N/N=C\c1ccc(-c2ccccc2Cl)o1)c1ccccc1 | ? | -3% | -2% | 16µM*
CC1(C)[C@@H](CC(=O)O)CCC[C@@H]1CC(=O)O | . | . | 1%[13.5 µM] | -2%
Cn1c(=O)oc2cc(S(=O)(=O)Nc3cccc(C(=O)O)c3)ccc21 | -21 | 3% | 14% | -6%
SMILES | PNC assembly inh | KDM4E inh | ALDH1A1 block | HPGD inh
O=C(Nc1ccc(N2CCOCC2)cc1N1CCOCC1)c1cccs1 | -4 | -9% | -3% | -15%
O=C(NCc1cccs1)c1cc2c(s1)-c1ccccc1OC2 | 13 | ? | ? | ?
O=C(CN1CCN(Cc2ccccc2)CC1)N/N=C/c1ccc(Br)s1 | . | -4% | -4% | .
O=C(CSc1ccc(-c2ccccc2)nn1)N1CCN(c2ccccc2)CC1 | -2 | -3% | 22µM* | -9%
Cc1cc(-c2n[nH]c(=S)n2/N=C/C(Cl)=C/c2ccccc2)n[nH]1 | 0 | ? | ? | 6.3µM*
O=C(CNc1ccccc1)N/N=C/c1ccc([N+](=O)[O-])cc1 | 68 | -12% | 3.5µM* | -2%
CC1(C)O[C@H]2[C@@H](c3[nH]nc4c(=O)[nH]c(=O)[nH]c34)OC[C@H]2O1 | . | . | -7%[13.5 µM] | -8%
O=C(O)C1C(c2ccccc2)C(C(=O)Oc2ccccc2)C1c1ccccc1 (stereo not given) | ? | 8% | 16µM* | -5%
